HTR5A inv ctr: inverse agonist of human HTR5A in OPRM1-OPRD1 counter-screen. HTR5A cell line, luminescence, inverse agonism. actives 0.083% (n = 340,000). P47898. inhibition, % at 9.3 µM. AID 504634; in the data active = inhibition mostly above about 23%, no sharp cut-off; inactive = mostly below about 18%;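 also: 0% = cells with DMSO and 100% = no-cell wells with DMSO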
Target sequence (P47898 whole entry, looked up): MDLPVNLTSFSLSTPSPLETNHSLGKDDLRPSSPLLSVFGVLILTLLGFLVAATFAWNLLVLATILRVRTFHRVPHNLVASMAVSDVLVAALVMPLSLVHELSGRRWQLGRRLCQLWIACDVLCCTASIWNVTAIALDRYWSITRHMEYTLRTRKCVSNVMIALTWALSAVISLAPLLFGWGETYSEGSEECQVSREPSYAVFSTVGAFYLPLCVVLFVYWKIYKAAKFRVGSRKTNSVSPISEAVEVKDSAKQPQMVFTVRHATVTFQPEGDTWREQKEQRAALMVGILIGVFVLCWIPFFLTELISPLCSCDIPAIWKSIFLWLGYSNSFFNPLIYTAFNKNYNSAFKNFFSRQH
OPRM1-OPRD1 inv: mu-delta opioid heterodimer inverse agonism; P35372+P41143; cell-based MOR-DOR heterodimer luminescence; inhibition, % at 9.3 µM; actives 0.21% (n = 340,000); AID 504357; in the data active = inhibition above about 22%, passing the limit was not always enough;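 also: 0% = cells with DMSO and 100% = wells without cells with DMSO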
HTR5A ag: activates human HTR5A in OPRM1-OPRD1 agonist counter-screen; P47898; HTR5A agonist assay, luminescence, cell-based; AID 504692; activation, % at 9.3 µM; actives 0.61% (n = 340,000); in the data active = activation mostly above about 9.5%, no sharp cut-off; inactive = mostly below about 7.6%;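 also: 0% = cells with vehicle only and 100% = reference agonist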
OPRM1-OPRD1 ag: agonists of human mu-delta opioid receptor heterodimerization; cells, OPRM1-OPRD1 heterodimerization, luminescence; actives 0.3% (n = 340,000); P35372+P41143; activation, % at 9.3 µM; in the data active = activation above about 18%;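 also: 0% = vehicle-treated cells and 100% = reference agonist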
Starred values were filed as active, the others as inactive. In the library only some 1.1% were active in any assay of this set; here they are far more common.

SMILES	HTR5A inv ctr	OPRM1-OPRD1 inv	HTR5A ag	OPRM1-OPRD1 ag
CCOc1ccc(NC(=O)Cc2ccc(S(=O)(=O)N3CCCCC3)cc2)cc1OCC	14	5	11*	-1
CCOc1ccccc1C1c2[nH]c3ccccc3c2C[C@H]2C(=O)N(C3CCN(Cc4ccccc4)CC3)CC(=O)N12 (stereo not given in full)	1	5	0	-1
Cc1nc2sc(C(c3ccc(Cl)cc3)N3CC(C)OC(C)C3)c(O)n2n1 (stereo not given)	-25	-8	11*	1
CN(C)C(CNC(=O)c1cccs1)c1cccnc1 (stereo not given)	-12	2	2	0
COc1cccc(/C=C(/C(=O)OCC(=O)NCC2CCCO2)c2ccccc2)c1 (stereo not given)	-27	-29	11*	4
COc1ccc(-n2c(CN3CCN(c4ccccc4OC)CC3)nc3ccc([N+](=O)[O-])cc3c2=O)c(OC)c1	-39	10	9.9*	-2
COCCN(C(=O)COC(=O)Cc1c[nH]c2ccccc12)c1c(N)n(Cc2ccccc2)c(=O)[nH]c1=O	-10	3	3	-1
C/C=C(\C)CN1CCC(n2nccc2NC(=O)CCOc2ccccc2)CC1	-6	3	4	-1
Cc1ccc(NC(=O)CN2CCN(c3ccccn3)CC2)cc1S(=O)(=O)N(C)C	-26	-17	9.4*	3
Cc1ccc(Cn2ccsc2=NC(=O)CCl)cc1	-46	-294	92*	59*
CCCNS(=O)(=O)c1ccc(OCC(=O)Nc2ccc3c(c2)OCCO3)c(C)c1	3	-11	9.6*	2
COc1ccc(OC)c(-c2cc(C3CCN(c4cc(Cl)nc(N)n4)CC3)[nH]n2)c1	-5	-3	10*	1
CCCCSc1ccc(NC(=O)c2cccnc2)cc1	-12	-2	12*	0
CCCC(=Nc1ccccc1OC)C1=C(O)CC(c2ccccc2)CC1=O (stereo not given)	31	-9	-2	2
CN(CC1CCCN(CCc2ccc(Cl)cc2)C1)C(=O)c1ccco1 (stereo not given)	-36	14	3	-2
O=C(NCCNc1ccc([N+](=O)[O-])cc1C(F)(F)F)c1cccc(F)c1	6	-9	14*	2
O=C(N/N=C/C1C(c2ccccc2)C1(Cl)Cl)c1cccc(Br)c1 (stereo not given)	-7	5	11*	-1
Cn1nccc1C(=O)c1ccc(Cl)cc1	-16	18	6	-4
O=C(CC(=O)c1ccccc1)Nc1ccccc1C(F)(F)F	15	18	-4	-4
CC(C)(C)NC(=O)c1ccc(NC(=O)c2ccccc2-c2ccccc2C(=O)O)cc1	19	9	2	-2
O=C(CN(C1CCCCC1)S(=O)(=O)c1ccc(F)cc1)NCC1CCCO1 (stereo not given)	-61	-85	17*	16
NC(=O)C1CCCN1S(=O)(=O)c1ccc2ccccc2c1 (stereo not given)	0	0	4	0
CSCCC(NS(=O)(=O)c1ccccc1)C(=O)OC(C)C(=O)Nc1ccc(Cl)cn1 (stereo not given)	18	-5	1	1
O=C(Nc1ccc(-c2nc3ccccc3[nH]2)cc1)c1ccc2c(c1)OCO2	9	-47	13*	10
Cc1ccccc1-n1c(SCc2cccc(F)c2)nc2[nH]ncc2c1=O	-48	-4	14*	1
SMILES	HTR5A inv ctr	OPRM1-OPRD1 inv	HTR5A ag	OPRM1-OPRD1 ag
COc1ccc(-c2cn(Cc3ccc4c(c3)C(=O)c3ccccc3C4=O)nn2)cc1	-15	-10	4	2
O=C(CN1CCN(CCC(=O)Nc2ccccc2F)CC1)Nc1ccc(Cl)cc1	-29	10	13*	-2
CSCC[C@H](NS(=O)(=O)c1ccc(C)cc1)C(=O)N1CCC(C(=O)N[C@H](C(=O)O)c2ccccc2)CC1	-14	-3	-1	1
COC(=O)C1=C(C)N(Cc2ccccc2)C(=NCc2ccccc2)N[C@H]1c1cccc(C(F)(F)F)c1	-76	-83	13*	15
COc1ccc2c(c1)C(CC(=O)NN)CCC2 (stereo not given)	-14	-5	4	1
CC1(C)CC(=O)c2cc(C(=O)Nn3cnnc3)c(=O)n(-c3ccccc3)c2C1	14	12	-6	-2
CCN1CCN(C(=O)c2ccc3c(=O)n(C4CCCC4)c(=S)[nH]c3c2)CC1	12	9	9.3*	-2
O=S(=O)(c1ccc2c(c1)OCCO2)N1CCN(Cc2ccccc2)CC1	-14	4	14*	-1
CCOc1cccc2sc(N(CCN(C)C)C(=O)/C=C/c3cccs3)nc12	-46	-10	13*	2
CC(=O)N(C(C)=O)N1C(=O)c2cccc3c(N4CCOCC4)ccc(c23)C1=O	-30	15	11*	-3
COc1ccc([N+](=O)[O-])cc1NC(=O)C(C)OC(=O)CC1CCCC1 (stereo not given)	-20	-6	7	1
O=C(NNS(=O)(=O)c1ccc(F)cc1)c1ccccc1F	-45	14	12*	-3
CC(=O)n1cc(N(C(=O)CCl)c2ccc(C)cc2)c2ccccc21	4	-339	55*	66*
CCOC(=O)C1CCN(c2ccc([N+](=O)[O-])cc2)CC1	-1	14	13*	-3
O=C(NCCc1nc(-c2ccccc2Cl)no1)c1ccccc1	-8	9	3	-2
Cc1ccc(C(=O)CC2(O)C(=O)N(C)c3ccc(Br)cc32)c(C)c1 (stereo not given)	8	6	-3	-1
COc1cc2c(cc1OC)C(c1cccc([N+](=O)[O-])c1)NC(=O)C2 (stereo not given)	2	8	-4	-2
Cc1cccc2sc(NNC(=O)c3ccc(S(=O)(=O)N4CC(C)CC(C)C4)cc3)nc12 (stereo not given)	-43	-133	15*	23*
Nc1cccc2nsnc12	1	-9	-3	2
O=C(Nc1cccc([N+](=O)[O-])c1)NN1CCCCCC1	-1	18	0	-4
C[C@H]1CC[C@]2(O[C@@H](CCO)C[C@H](O)[C@H]2O)O1	-12	17	1	-3
CCC(C)N(C(=O)COC(=O)COc1c(C)cc(C)cc1C)C1CCS(=O)(=O)C1 (stereo not given)	-24	13	10	-2
O=C1Nc2ccccc2C1=Nc1ccc(Cl)cc1	14	64*	-4	-14
COc1ccccc1CNC(=O)CN1C(=O)NC2(CCOc3ccccc32)C1=O (stereo not given)	0	13	0	-3
CCOC(=O)c1c(NC(=O)CN2C(=O)C(=O)N(CC(C)C)C2=O)sc(C)c1CC	10	3	-4	-1
SMILES	HTR5A inv ctr	OPRM1-OPRD1 inv	HTR5A ag	OPRM1-OPRD1 ag
CN(C)S(=O)(=O)c1cccc(CNCC2COc3ccccc3O2)c1 (stereo not given)	-12	4	3	-1
Cc1ccc(-c2cc(-c3ccccc3)nc(NN)n2)cc1	33*	43*	-9	-9
CC(C)(C)c1cc(C(=O)NNC(=O)Nc2ccccc2)n(Cc2ccccc2)n1	-5	-56	9	11
O=C(c1cccnc1)c1cccnc1	3	-15	-1	2
CCOc1ccc(NC(=O)NCCN2CCN(c3cccc(C)c3C)CC2)cc1	-43	-16	11*	3
O=C(Cc1ccccc1F)Nc1ccc2c(c1)CCC2	-26	-3	9.6*	0
Cc1c(NC(=O)C(C)OC(=O)c2ncc(Cl)c(Cl)c2Cl)c(=O)n(-c2ccccc2)n1C (stereo not given)	3	9	-1	-2

Source: PubChem (The Scripps Research Institute Molecular Screening Center)
